Assay results published in the supplement of paper PMC10849652.
About 8,800 targets were measured; listed, in parts, are those with a hit and a random draw of the rest. About 0.5% of all pairs of compound and target were hits.

Legend:
Experiment in all cases: log2 fold change, soluble protein after heating vs DMSO (PISA); higher = thermal stabilisation; K562 lysate, 10 uM; active = over 0.2 and 3.5 SD of the protein, either way, in both replicates (recomputed)
[1] = compound: CCCS(=O)(=O)Nc1ccc(F)c(C(=O)c2c[nH]c3ncc(-c4ccc(Cl)cc4)cc23)c1F [vemurafenib]
How it was run: (§1)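 Values give the log-two fold change in thermal stability against solvent controls, from duplicates. Crude K562 extract at 1 mg/mL protein, made by dounce homogenisation in PBS pH 7.4 with 1 mM MgCl2, was treated with 10 μM compound for 30 min. After 3 min heating across 48°C-58°C, aliquots were pooled, adjusted to 0.5% NP-40 at 4°C and centrifuged at 21,000xg for 90 min. The supernatant was measured by TMTpro 16plex LC-MS/MS with channel sums equalised.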

[2] = compound: CCCS(=O)(=O)Nc1ccc(F)c(C(=O)c2c[nH]c3ncc(Cl)cc23)c1F
How it was run: as §1

[3] = compound: CC[C@@H]1C(=O)N(C)c2cnc(Nc3ccc(C(=O)N[C@H]4CC[C@H](N5CCN(CC6CC6)CC5)CC4)cc3OC)nc2N1C(C)C [volasertib]
How it was run: as §1

[4] = compound: CCn1c(C(=O)N(C2CC2)C2CC2)cc2c3c(ncn3C)c(Nc3cc(C)n(C)n3)nc21
How it was run: as §1

[5] = compound: CCn1cc(-c2ccnc3[nH]c(-c4cccc(CN(C)C)c4)cc23)c(-c2ccc(NC(=O)N(C)C)cc2)n1
How it was run: as §1

[6] = compound: CN1CCC(CNc2ccc3ncc(-c4cccc(OC(F)(F)F)c4)n3n2)CC1
How it was run: as §1

[7] = compound: CN1CCN(CCOc2cc(OC3CCOCC3)c3c(Nc4c(Cl)ccc5c4OCO5)ncnc3c2)CC1 [saracatinib]
How it was run: as §1

[8] = compound: CN1CCN(c2nc(C3=C(c4c[nH]c5ccccc45)C(=O)NC3=O)c3ccccc3n2)CC1 [sotrastaurin]
How it was run: as §1

[9] = compound: CC[C@@H]1C(=O)N(C)c2cnc(Nc3ccc(C(=O)NC4CCN(C)CC4)cc3OC)nc2N1C1CCCC1
How it was run: as §1

Measured: log2 fold change

ZBTB40 (UniProt Q9NUA8)
Chain of UniProt Q9NUA8 (Q9NUA8 whole entry, looked up): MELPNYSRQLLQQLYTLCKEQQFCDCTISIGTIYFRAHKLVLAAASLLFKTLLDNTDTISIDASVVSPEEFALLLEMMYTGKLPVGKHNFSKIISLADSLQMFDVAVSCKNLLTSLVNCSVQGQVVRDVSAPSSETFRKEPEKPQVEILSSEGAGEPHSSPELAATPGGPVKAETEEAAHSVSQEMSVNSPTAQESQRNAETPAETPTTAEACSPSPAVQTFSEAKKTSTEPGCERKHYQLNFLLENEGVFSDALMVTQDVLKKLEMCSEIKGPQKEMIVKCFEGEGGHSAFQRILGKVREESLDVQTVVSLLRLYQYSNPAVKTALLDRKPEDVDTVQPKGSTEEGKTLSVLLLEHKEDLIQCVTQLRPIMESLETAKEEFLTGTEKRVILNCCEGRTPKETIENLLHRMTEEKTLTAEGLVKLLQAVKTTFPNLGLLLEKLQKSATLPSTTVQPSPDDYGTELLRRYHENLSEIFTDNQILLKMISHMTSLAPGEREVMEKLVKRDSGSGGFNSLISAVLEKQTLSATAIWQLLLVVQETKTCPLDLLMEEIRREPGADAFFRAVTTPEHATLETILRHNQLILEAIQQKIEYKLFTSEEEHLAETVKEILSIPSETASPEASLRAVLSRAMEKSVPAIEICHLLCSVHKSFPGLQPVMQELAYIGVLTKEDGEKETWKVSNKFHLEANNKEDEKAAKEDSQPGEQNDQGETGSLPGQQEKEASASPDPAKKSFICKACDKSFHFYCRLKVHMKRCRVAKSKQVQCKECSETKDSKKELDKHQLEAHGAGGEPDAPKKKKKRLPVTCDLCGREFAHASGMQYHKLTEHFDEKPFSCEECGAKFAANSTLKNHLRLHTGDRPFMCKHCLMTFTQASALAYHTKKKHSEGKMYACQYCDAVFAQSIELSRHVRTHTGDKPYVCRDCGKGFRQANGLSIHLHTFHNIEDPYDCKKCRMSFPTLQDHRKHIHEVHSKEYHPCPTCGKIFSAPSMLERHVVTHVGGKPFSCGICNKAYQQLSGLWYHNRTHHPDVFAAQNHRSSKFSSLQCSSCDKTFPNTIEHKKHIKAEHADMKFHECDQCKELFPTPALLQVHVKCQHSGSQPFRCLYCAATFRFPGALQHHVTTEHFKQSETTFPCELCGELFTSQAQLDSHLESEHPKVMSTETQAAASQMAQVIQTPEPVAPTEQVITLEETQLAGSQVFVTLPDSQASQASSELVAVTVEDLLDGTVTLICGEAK
inactive: [1] 0.06 | [2] -0.076 | [3] 0.029 | [4] -0.014 | [5] -0.127 | [6] 0.095 | [7] -0.017 | [8] -0.012

WAC isoform 5 (UniProt Q9BTA9)
Chain of UniProt Q9BTA9 (Q9BTA9 whole entry, looked up): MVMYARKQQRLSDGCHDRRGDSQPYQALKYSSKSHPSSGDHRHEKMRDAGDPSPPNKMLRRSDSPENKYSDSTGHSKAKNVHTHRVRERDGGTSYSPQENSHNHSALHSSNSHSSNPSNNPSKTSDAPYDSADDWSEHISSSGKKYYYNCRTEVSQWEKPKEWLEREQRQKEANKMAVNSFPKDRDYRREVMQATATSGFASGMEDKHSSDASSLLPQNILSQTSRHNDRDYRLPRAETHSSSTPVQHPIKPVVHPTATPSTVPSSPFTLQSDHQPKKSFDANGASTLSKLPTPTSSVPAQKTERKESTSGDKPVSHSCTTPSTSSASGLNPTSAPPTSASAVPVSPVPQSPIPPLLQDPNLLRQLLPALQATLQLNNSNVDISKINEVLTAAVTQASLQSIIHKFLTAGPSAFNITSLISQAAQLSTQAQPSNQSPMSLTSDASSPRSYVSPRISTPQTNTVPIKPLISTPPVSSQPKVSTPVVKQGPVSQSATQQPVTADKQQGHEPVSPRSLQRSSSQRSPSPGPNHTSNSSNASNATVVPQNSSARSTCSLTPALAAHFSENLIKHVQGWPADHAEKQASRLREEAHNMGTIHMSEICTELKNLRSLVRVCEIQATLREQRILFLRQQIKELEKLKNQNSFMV
inactive: [4] 0.047 | [7] -0.078

ZNF652 (UniProt Q9Y2D9)
inactive: [8] -0.034

ZDHHC17 (UniProt Q8IUH5)
Chain of UniProt Q8IUH5 (Q8IUH5 whole entry, looked up): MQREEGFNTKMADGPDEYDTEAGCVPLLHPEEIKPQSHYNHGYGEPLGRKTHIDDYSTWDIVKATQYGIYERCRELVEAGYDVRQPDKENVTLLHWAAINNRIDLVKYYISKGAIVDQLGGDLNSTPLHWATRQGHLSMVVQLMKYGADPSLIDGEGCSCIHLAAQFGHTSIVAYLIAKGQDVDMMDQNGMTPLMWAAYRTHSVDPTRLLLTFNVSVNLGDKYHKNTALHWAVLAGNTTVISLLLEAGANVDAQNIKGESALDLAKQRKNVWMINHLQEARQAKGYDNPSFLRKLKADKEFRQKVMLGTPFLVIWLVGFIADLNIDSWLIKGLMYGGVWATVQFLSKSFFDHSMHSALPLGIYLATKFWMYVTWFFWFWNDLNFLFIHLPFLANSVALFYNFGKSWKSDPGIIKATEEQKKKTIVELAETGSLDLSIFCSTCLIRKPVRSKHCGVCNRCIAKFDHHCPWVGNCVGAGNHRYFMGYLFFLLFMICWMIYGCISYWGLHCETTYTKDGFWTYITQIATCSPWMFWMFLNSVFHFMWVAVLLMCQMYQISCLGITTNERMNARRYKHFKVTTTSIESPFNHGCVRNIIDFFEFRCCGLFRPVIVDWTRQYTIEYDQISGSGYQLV
inactive: [1] 0.058 | [2] 0.047 | [9] 0.077 | [3] -0.071 | [4] 0.166 | [5] -0.346 | [6] 0.141 | [7] 0.205 | [8] 0.117

UNC13A (UniProt Q9UPW8)
active: [5] -1.79
inactive: [6] 0.531

VASN (UniProt Q6EMK4)
Chain of UniProt Q6EMK4 (Q6EMK4 whole entry, looked up): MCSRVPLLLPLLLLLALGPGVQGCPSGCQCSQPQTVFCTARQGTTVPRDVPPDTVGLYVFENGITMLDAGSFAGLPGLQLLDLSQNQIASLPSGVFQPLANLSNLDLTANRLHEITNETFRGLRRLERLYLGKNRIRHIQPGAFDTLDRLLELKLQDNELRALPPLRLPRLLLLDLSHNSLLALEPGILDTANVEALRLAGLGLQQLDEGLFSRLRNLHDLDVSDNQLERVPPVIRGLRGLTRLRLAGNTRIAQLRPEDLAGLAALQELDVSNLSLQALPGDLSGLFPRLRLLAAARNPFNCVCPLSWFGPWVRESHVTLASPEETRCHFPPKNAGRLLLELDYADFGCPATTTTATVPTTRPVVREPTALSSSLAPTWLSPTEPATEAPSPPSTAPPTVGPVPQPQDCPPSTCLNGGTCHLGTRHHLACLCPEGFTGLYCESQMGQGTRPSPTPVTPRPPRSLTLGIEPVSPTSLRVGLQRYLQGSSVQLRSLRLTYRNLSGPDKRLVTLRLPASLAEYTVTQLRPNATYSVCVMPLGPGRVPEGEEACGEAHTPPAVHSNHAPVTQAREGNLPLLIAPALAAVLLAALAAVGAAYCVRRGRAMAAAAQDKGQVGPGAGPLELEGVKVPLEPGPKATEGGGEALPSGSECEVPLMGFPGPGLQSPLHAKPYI
inactive: [9] 0.046 | [4] 0.023 | [7] 0.065
